For 40 compounds, growth results are on record in PubChem BioAssay (NCI).

This is part of a sample that, as a whole, favours compounds with a hit. Of some 83,000 tested, about 20% had one in any assay.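 Growth was measured after 48 h exposure to one concentration of compound in 96-well plates. Values under 10 count as active.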 Calls of active or inactive are those of the source.

The test system of the assay is RPMI-8226 leukemia. Description: NCI-60 one-dose screen, 48 h (100 = growth as untreated, 0 = no growth, -100 = all killed). The conditions noted are these: 10 µM unless noted. On the procedure: Growth inhibition of the RPMI-8226 human tumor cell line is measured as a screen for anti-cancer activity. Cells are grown in 96 well plates and exposed to the test compound for 48 hours. Compounds are tested at a single concentration, which is 10^-5 M for most compounds. The reported endpoint is percent growth (GI% or GIPRCNT), where numbers from 0 - 100% represent growth inhibition, and numbers from -100% - 0 represent cell death. For example, a value of 40 represents 60% growth inhibition. A value of 0 means no net growth occurred over the course of the experiment. A value of -40 indicates 40% of cells at the beginning of the experiment died by the end of the experiment. A value of -100 means all cells are dead at the end of the experiment.
NCI-60 Human Tumor Cell Lines Screen was performed using the standard one-dose NCI protocol, which is described in more detail at https://dtp.cancer.gov/discovery_development/nci-60/default.htm.
Compounds with GIPRCNT values below 10 were considered active. Activity score was based on GIPRCNT using the following formula: […]
Score is 0 for GIPRCNT values of 100 or above, 50 for GIPRCNT values of 0, and 100 for GIPRCNT values of -100.
As to `O=C(c1nc2ccccc2[nH]1)C1[C@@H](c2cccc(O)c2)C2CC3CCCCC3N2[C@@]12C(=O)Nc1cc(Cl)ccc12` (stereo not given in full), the growth is 4.43% (active).
The figure for `O=c1oc2ccc(Cl)cc2c(=O)n1-c1ccc(I)cc1F` is -25.3% (active); for `Cc1ccccc1CNC(=O)C1CN(c2ccc(Cl)cc2)N(c2ccc(Cl)cc2)C1=O` (stereo not given) it is 65% (inactive); for `Cc1ccc(NC2=CC(=O)C(=O)c3ccccc32)c(C)c1` it is 56.7% (inactive).
The figure for `COc1ccc(/C=c2\sc3n(c2=O)NC2C(N=3)N(C)C(=O)N2C)cc1` (stereo not given) is 96.1% (inactive).
The figure for `CCCC(c1nnnn1C1CCCCC1)N1CCN(C(=O)c2ccco2)CC1` (stereo not given) is 28.9% (inactive); for `O=c1oc2ccc(Br)cc2c(=O)n1-c1ccc(F)cc1F` it is -4.83% (active); for `CCOC(=O)c1c2c(c(C)n1Cc1ccc(OC)cc1)-c1oncc1CC2` it is 62.9% (inactive).
With `COc1ccc2sc3c(NCCCN)nc4ccccc4c3c(=O)c2c1`, the growth is -6.79% (active).
Take `CN(C)c1ccc(N=Cc2ccc(N3CCOCC3)cc2)cc1`: the growth was 47.5% (inactive).
`CC1CCCCN1CCCNC(=O)c1ccc2c(c1)sc1nc(-c3ccc(F)cc3)cn12` (stereo not given): the growth was 86% (inactive).
The figure for `COc1ccc2oc(=O)cc(Cn3cc(Cn4cnc5c4c(=O)n(C)c(=O)n5C)nn3)c2c1` is 103% (inactive).
To `CCN1CCN(C(=S)SCC(=O)Nc2nc3ccc(C)cc3s2)CC1` belongs 94.7% (inactive).
To `COc1ccc(C2=C(c3cccc(OC)c3)C(=O)c3ccc(C)nc3C2=O)cc1` belongs 47.2% (inactive); to `CCN(CC)c1cc(C)c2cc(NC(=O)c3cccc(OC)c3)ccc2n1`, 7.5% (active).
Turning to `COc1ccc(/C=C2\NC(=O)NC2=O)cc1O`, the growth is 101% (inactive).
For the compound `O=c1oc2ccc(Br)cc2c(=O)n1-c1ccc(Br)cc1F`, the growth was -13.8% (active).
The figure for `FC(F)(F)c1cccc(Nc2nc3ccccc3nc2Nc2cccc(C(F)(F)F)c2)c1` is -30.9% (active); for `Cc1[nH]c2ccccc2c(=O)c1CC=C(Cl)Cl` it is -20.7% (active).
Regarding `O=c1c(-c2nc3ccccc3[nH]2)cc2ccccc2n1Cc1cn(Cc2ccc(F)cc2)nn1`, the growth is 16.7% (inactive).
The figure for `COc1cccc(C(=O)NC(c2ccc(C)cc2)c2cc(Cl)c3cccnc3c2O)c1` (stereo not given) is 15.5% (inactive); for `COc1cccc(C2=NN3C(C2)c2ccccc2OC3c2ccc(/C=C3\SC(=O)NC3=O)cc2)c1` (stereo not given) it is 99.4% (inactive); for `O=C(Nc1nc2c(s1)CCc1c-2c(Br)n(Cc2ccccc2)c1Br)c1ccccc1` it is 63.2% (inactive).
As to `CCOc1cccc(/C=N/NC(=O)C(=O)Nc2cccc(C(F)(F)F)c2)c1O`, the growth is 29% (inactive).
Turning to `CCCCCCn1c(=N)n(CC(O)COc2cccc(C)c2)c2ccccc21` (stereo not given), the growth was -24.8% (active).
To `CSc1nc2c(c(=O)n1C)N=C1c3ccccc3C(=O)C1C(c1ccccc1)N2` (stereo not given) belongs 94.9% (inactive); to `Brc1ccc(Oc2ccc(Nc3ncnc4onc(-c5ccccc5)c34)cc2)cc1`, 90.3% (inactive); to `O=C(Nc1ccc(N2CCNCC2)cn1)c1[nH]ncc1Nc1ncnc2sccc12`, 1.87% (active).
The figure for `Cn1c(C(=O)c2cccc3ccccc23)nc2ccccc21` is 17.6% (inactive); for `COc1cc(C(=O)Nc2ccc(-c3nc4ccccc4[nH]3)cc2)cc(OC)c1OC` it is 19.2% (inactive).
Consider `N#CC(C#N)=Cc1c(-c2ccccc2)[nH]c2ccccc12`, for which the growth is -24.8% (active).
To `CCN1C(=O)N(c2ccccc2)C2NN=c3s/c(=C4\C(=O)N(C(C)C)c5ccccc54)c(=O)n3C21` (stereo not given) belongs 32% (inactive).
`CCCCOCc1cc(CN2CCN(C)CC2)c(O)c2ncccc12`: the growth was 48.2% (inactive).
Consider `Cc1ccc(S(=O)(=O)c2c(COC(=O)c3cccc(C)c3)c(-c3ccccc3)nn2C)cc1`, for which the growth was 78.5% (inactive).
The figure for `O=C(N=Nc1c(O)[nH]c2ccccc12)c1oc2ccccc2c1CN1CCN(c2ccccc2)CC1` is 7.75% (active); for `CCN(CC)CCCNc1ccnc2cc3ccccc3cc12` it is 74.2% (inactive).
To `COc1c2ccoc2c(/C=C/C=O)c2oc(-c3ccccc3)cc(=O)c12` belongs 28% (inactive); to `CC[C@H](C)[C@@H](C(=O)OC)n1cc(CNC(=O)[C@@H](Cc2ccccc2)NC(=O)OCc2ccccc2)nn1`, 90.1% (inactive).
The figure for `O=C(CSc1nc2ccccc2c(=O)n1-c1ccccc1)Nc1ccc(C(=O)/C=C/c2ccc(Cl)cc2)cc1` is 91.5% (inactive); for `CCOc1ccccc1CN1CCc2nc3cc(C(C)(C)C)[nH]n3c(=O)c2C1` it is 101% (inactive).
